This passage reports outcome results from PubChem BioAssay AID588853 (National Center for Advancing Translational Sciences (NCATS), 2011).

Active and inactive are the calls of the source.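 The calls were made as follows: active = glucocerebrosidase seen by eye moving to lysosomes in immunostained patient skin cells after 5 µM compound; inconclusive = microscope result judged unclear; inactive = no movement seen.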

The target of the experiment is Lysosomal acid glucosylceramidase (Homo sapiens) (UniProt P04062). As to the kind of experiment: qHTS for Activators of Human Glucocerebrosidase as a Potential Chaperone Treatment of Gaucher Disease: Fibroblast Translocation. The settings on record: Gaucher patient fibroblasts, GCase lysosomal translocation, immunofluorescence. The text has this: Glucocerebrosidase (GCase) catalyzes the hydrolysis of beta-glucocerebroside to glucose and ceramide in lysosomes. Mutations in the glucocerebrosidase gene result in Gaucher disease, an autosomal recessive lysosomal storage disorder. Many of the mutations encountered in patients with Gaucher disease are missense alterations that may cause misfolding, decreased stability and/or mistrafficking of this lysosomal protein. […] However, the enhancement of enzyme activity by the chaperone action of an enzyme inhibitor must be balanced against the direct inhibition of the enzyme. An enzyme activator could also function as a chaperone by binding to the enzyme and helping to correct its misfolding and mistrafficking. Activators for GCase have not yet been identified, and they may have better therapeutic potential than inhibitors. Therefore the discovery and development of chemical activators may provide a new strategy for the chaperone therapy. The probe that has been identified was tested in a chaperone translocation experiment in human fibroblasts. This assay attempts to quantitate translocated glucocerebrosidase protein in patient-derived fibroblasts following extended compound incubation. The fibroblasts tested in this experiment were homozygous either for N370S glucocerebrosidase or wildtype GCase. NIH Chemical Genomics Center [NCGC] […]
Lysosomal acid glucosylceramidase (Homo sapiens), sequence (P04062 whole entry N409S): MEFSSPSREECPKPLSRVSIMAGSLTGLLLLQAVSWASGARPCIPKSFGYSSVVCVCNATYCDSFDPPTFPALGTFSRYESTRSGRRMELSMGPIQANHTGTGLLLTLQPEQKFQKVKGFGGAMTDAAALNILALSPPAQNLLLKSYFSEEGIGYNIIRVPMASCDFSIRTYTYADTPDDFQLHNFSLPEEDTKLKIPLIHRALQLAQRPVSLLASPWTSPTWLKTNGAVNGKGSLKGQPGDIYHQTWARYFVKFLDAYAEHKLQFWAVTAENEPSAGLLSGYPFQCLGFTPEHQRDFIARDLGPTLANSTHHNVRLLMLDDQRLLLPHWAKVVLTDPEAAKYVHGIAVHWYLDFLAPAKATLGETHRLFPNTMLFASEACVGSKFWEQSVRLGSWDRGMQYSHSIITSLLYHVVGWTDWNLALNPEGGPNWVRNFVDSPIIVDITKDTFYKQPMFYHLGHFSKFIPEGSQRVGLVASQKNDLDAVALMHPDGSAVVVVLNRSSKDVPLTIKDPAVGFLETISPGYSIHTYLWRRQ
As to `CN(C(=O)CNC(=O)c1ccccc1OCC(=O)Nc1ccc(Br)cc1)c1ccccc1`, the outcome was “active; yes”. Next, `C#Cc1ccc(NC(=O)c2cnn3c(C)cc(C)nc23)cc1`: “active; yes”.
